Compound activity as filed in PubChem.
Shown is part of a subset that was picked to be rich in hits.
L3MBTL1 inh = inhibitors of human L3MBTL1; Q9Y468; AlphaScreen L3MBTL1–H3K9me1 peptide binding; Potency, µM (top dose mostly 57.1 µM), for the others: at the highest dose activity, negative = inhibition, usual class: inhibitors; actives 0.66% (n = 230,000); further: nearly all actives have a fitted effect of over 60% in size
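L3MBTL1 (50 nM) pre-complexed 30 min with biotinylated H3(1-15)K9me1 peptide (75 nM), then compounds added for 30 min at room temperature; AlphaScreen streptavidin donor/nickel chelate acceptor beads (10 ug/mL final) read after 30 min dark incubation.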
RECQ1 helicase = RECQ1 (human) helicase inhibition. P46063. RECQ1 DNA unwinding, red fluorescence kinetic read. Potency, µM (series often up to 57.3 µM), inactives show at the highest dose activity, negative = inhibition, hits mostly inhibitors. actives 0.54% (n = 240,000). AID 2549;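 further: plate controls were vehicle for no effect and no enzyme for full effect; nearly all actives have a fitted effect of over 30% in size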
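50 nM RECQ1T1 preincubated 15 min with compound in Tris pH 8.0 buffer with MgCl2, DTT, Tween-20 and 2.5 ug/ml poly(dI-dC); started with 200 nM TAMRA/BHQ-2 forked duplex and 2 mM ATP. Unwinding read as fluorescence (525/598 nm), two reads 2 h apart.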
BLM inh = blocks DNA unwinding by human BLM helicase | Potency, µM (series often up to 56.1 µM), for inactives: at the top dose activity change, negative = inhibition, usual class: inhibitors | actives 0.2% (n = 350,000) | P54132 | recombinant BLM DNA unwinding, fluorescence dequenching;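 further: plate controls were vehicle for no effect and no enzyme for full effect; nearly all actives have a fitted effect of over 35% in size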
TDP1 inh = inhibitors of human tyrosyl-DNA phosphodiesterase TDP1; Q9NUW8; recombinant TDP1, AlphaScreen DNA substrate cleavage; Potency, µM (series often up to 130 µM), for inactives: at the highest dose activity change, negative = inhibition, most hits filed as inhibitors; actives 0.28% (n = 350,000); AID 485290; further: nearly all actives have a fitted effect of over 40% in size
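Signal: AlphaScreen proximity between streptavidin donor and anti-FITC acceptor beads on intact substrate. Reaction: Tdp1 1 nM, substrate 15 nM final, 5 min RT after 15 min compound preincubation.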
JMJD2E inh = inhibitors of human JMJD2E histone demethylase | B2RXH2 | JMJD2E catalytic domain, FDH-coupled NADH fluorescence (FDH is formaldehyde dehydrogenase) | Potency, µM (highest dose often 57.1 µM), inactives show top-dose activity change, negative = inhibition, usual class: inhibitors | actives 1.6% (n = 230,000); active means well fitted inhibition curve with a large enough effect, not every such curve was filed as active; inconclusive means small, poorly fitted or top-dose-only effect, or another doubt; inactive means no such curve, though single readings can be large or run the other way;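 further: 0% = wells with enzyme and -100% = buffer wells without enzyme; nearly all actives have a fitted effect of over 50% in size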
Target sequence (B2RXH2 1-337 limits assumed): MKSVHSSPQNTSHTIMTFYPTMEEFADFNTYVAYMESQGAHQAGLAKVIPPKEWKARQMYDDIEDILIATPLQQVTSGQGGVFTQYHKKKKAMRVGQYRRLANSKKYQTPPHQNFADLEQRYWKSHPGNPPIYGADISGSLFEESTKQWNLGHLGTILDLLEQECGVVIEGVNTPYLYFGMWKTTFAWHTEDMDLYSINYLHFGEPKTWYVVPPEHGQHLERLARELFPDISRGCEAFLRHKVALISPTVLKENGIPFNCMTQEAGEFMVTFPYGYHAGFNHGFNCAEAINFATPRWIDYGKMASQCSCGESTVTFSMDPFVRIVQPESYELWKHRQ
APEX1 inh = inhibitors of human APE1 endonuclease. P27695. recombinant APE1, TAMRA/BHQ-2 abasic DNA cleavage fluorescence. Potency, µM (highest dose often 65.8 µM), without a hit: at the highest dose activity change, negative = inhibition, actives largely listed as inhibitors. actives 0.35% (n = 350,000);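 further: plate controls were vehicle for no effect and reference inhibitor for full effect; nearly all actives have a fitted effect of over 55% in size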
Target sequence (P27695 whole entry, looked up): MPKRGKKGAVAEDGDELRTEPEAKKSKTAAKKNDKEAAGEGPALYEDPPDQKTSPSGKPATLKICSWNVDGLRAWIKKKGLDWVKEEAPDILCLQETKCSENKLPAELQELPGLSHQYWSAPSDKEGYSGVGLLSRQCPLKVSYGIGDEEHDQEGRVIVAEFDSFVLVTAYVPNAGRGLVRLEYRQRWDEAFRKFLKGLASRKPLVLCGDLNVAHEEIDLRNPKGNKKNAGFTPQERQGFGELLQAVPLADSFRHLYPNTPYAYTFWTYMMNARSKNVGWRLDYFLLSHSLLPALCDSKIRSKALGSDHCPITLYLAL
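Readout is kinetic fluorescence (ex 525, em 598 nm) from cleavage of 50 nM TAMRA/BHQ-2 THF abasic duplex by 0.75 nM APE1, compound added 15 min beforehand at RT.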
Numbers without * were called inactive; i = inactive; ? = inconclusive; . = not tested or not shown; [ ] = another dose, or the depositor's remark. Unless noted, the call rests on the fitted dose curve; in most records, active means well fitted curve in the direction sought with a large enough effect; inconclusive means small, poorly fitted or top-dose-only effect, or another doubt; inactive means no such curve, though single readings can be large; an effect the other way counts as inactive or inconclusive. Unless noted, on the % scale 0 is the no-effect control and ±100 the full control effect; potency means the concentration at half of the fitted maximal effect.

SMILES	L3MBTL1 inh	RECQ1 helicase	BLM inh	TDP1 inh	JMJD2E inh	APEX1 inh
Cc1cc(Cl)ccc1NS(=O)(=O)c1ccc2c(c1)CC(C)N2C(=O)C1CCC1 (stereo not given)	.	.	-10.8%	8.7%	.	.
CC(C)CCN1CCc2nc(-c3ccccc3)c3c(c2C1)COC(C)C3 (stereo not given)	.	i[11.5 µM]	-2.9%[12.4 µM]	11.1%[21 µM]	.	17.6%[12.4 µM]
C=CCn1c(NS(=O)(=O)c2ccccc2)c(S(=O)(=O)c2ccc(C)cc2)c2nc3ccccc3nc21	3.55µM*	-6.0%	4.47µM*	2.6%	0.5%	5.1%
O=C(CSc1cn(CCNC(=O)c2cccc(C(F)(F)F)c2)c2ccccc12)Nc1ccc2c(c1)OCCO2	.	.	-10.4%	5.8%	.	.
O=C(O)CCC/C=C\C/C=C\C=C\[C@@H](O)C/C=C\CCCCCO	.	0.4%	1.1%	5.0%	4.4%	-0.6%
Cn1cccc1CC(=O)N/N=C/C=C/c1ccco1	25.1µM*	-2.6%	25.1µM*	5.1%	3.8%	5.7%
CN1\C(=C/C=C/C=C/C=[N+](C)C)C(C)(C)c2ccccc21	?	25.1µM*	28.2µM*	10.3%	?	?
C#CCN1C(=O)S/C(=C\c2ccc(-c3ccc(C(=O)O)cc3C)o2)C1=O	5.01µM*	.	-26.0%	.	.	?
CO/C=C\C=C/c1nnn(-c2ccc(Cl)cc2)n1	-9.3%	-1.1%	-1.6%	5.1%	25.1µM*	0.3%
CC(C)(C)OC(=O)CC(=O)NNC(=O)c1cc2ccccc2[nH]1	.	.	.	-0.5%	.	.
O=C1C=C(NCc2ccccc2)c2ccccc2C1=O	22.4µM*	-12.9%	?	3.7%	?	-8.1%
O=C(CN1C(=O)C(c2ccc(F)cc2)=NC12CCCCCC2)Nc1ccccc1Cl	.	.	-12.1%	0.0%	.	.
CCc1nnc(NS(=O)(=O)c2ccc(NC(=S)NC(=O)/C=C/c3ccc(OC)cc3)cc2)s1	-15.2%	3.0%	?	1.1%	-8.5%	2.4%
Cc1nc(SCc2cccc(F)c2)[nH]c(=O)c1C#N	7.6%	i	-1.7%	5.2%	28.2µM*	-4.9%
CCO[C@@H]1O[C@H](C(COCc2ccccc2)OCc2ccccc2)[C@H](OCc2ccccc2)[C@H]1O (stereo not given in full)	.	.	.	.	.	0.1%[21 µM]
CCOC(=O)C(C)N1C(=O)S/C(=C\c2ccc(-c3ccccc3C(=O)O)o2)C1=O (stereo not given)	.	.	-0.3%	.	.	5.97µM*
COc1ccccc1N1CCN(S(=O)(=O)c2c(C)sc3ncn(CC(=O)N(C)c4ccc(C(C)C)cc4)c(=O)c23)CC1	.	.	-8.3%	5.9%	.	.
O=c1cc(-c2cccc(O)c2)oc2c(O)c(O)ccc12	.	4.47µM*	-0.9%	-6.5%[56.1 µM]	7.94µM*	?
Cc1ccc(Cl)cc1NC(=O)c1cc2ccccc2cc1O	6.1%	i	-15.7%	5.7%	22.4µM*	10.7%
COc1ccc(C(=O)Nc2cc(C)nn2-c2ccc(C)cc2)cc1	.	.	-6.2%	-3.3%[0.0935 µM]	.	51.7%
CCOc1ccc(S(=O)(=O)Nc2cc(NS(=O)(=O)c3ccc(OCC)cc3)cc(C(=O)O)c2)cc1	-77.8%	.	.	3.55µM*	.	?
CCOc1ccccc1NC(=O)c1cc2cc3cc(C)ccc3nc2s1	.	.	1.5%	3.0%	.	.
COC(=O)c1cc2oc3ccccc3c2n1CC(=O)Nc1ccc(C)cc1Cl	.	.	-4.7%	1.0%	.	.
CN1CCN(C(=S)NC(=O)c2ccc(C(C)(C)C)cc2)CC1	3.5%	-5.1%	-3.2%	0.6%	5.6%	16.1%
Cn1c(SCC(=O)N/N=C/c2cc([N+](=O)[O-])ccc2O)nnc1-c1ccccc1	.	2.2%	1.1%	5.2%	10µM*	4.4%
SMILES	L3MBTL1 inh	RECQ1 helicase	BLM inh	TDP1 inh	JMJD2E inh	APEX1 inh
COc1ccc(CNC(=O)Cn2ccc3cc(S(=O)(=O)N4CCCCC4)ccc32)c(OC)c1	.	.	-4.4%	2.8%	.	.
Cc1ccc(Nc2nc(NCc3ccco3)nc3nccnc23)c(C)c1	.	.	.	8.91µM*	.	.
CCc1ccccc1N(C)C(=O)Nc1cn(CC(C)C)c(=O)c2ccccc12	.	.	-2.3%	0.0%	.	.
CC(=O)Nc1ccc(OCCOc2ccc(/C=C3\C(=N)N4N=C(C)SC4=NC3=O)cc2)cc1	.	.	1.9%	.	.	-12.0%
C=CCN1CCc2c(cc(O)c(O)c2Cl)C(c2cccc(C)c2)C1 (stereo not given)	.	-8.4%	-2.6%	9.9%	14.1µM*	0.2%
CCOc1ccc(CCNC(=O)CCCn2nc(C)c3sc4ccccc4c3c2=O)cc1OCC	.	.	-2.7%	2.9%	.	.
COc1ccc(N2CC(C(=O)N/N=C/c3cc([N+](=O)[O-])ccc3O)CC2=O)cc1 (stereo not given)	.	9.5%	-6.8%	7.9%	25.1µM*	3.7%
O=C(CCCN1C(=O)/C(=C/c2cccs2)SC1=S)Nc1ccccn1	35.5µM*	-1.3%	-2.5%	-5.1%	-12.2%	2.4%
COc1cc(OC)c(-c2c3cc(O)c(=O)cc-3oc3cc(O)c(O)cc23)cc1OC	0.794µM*	10µM*	-27.5%	8.0%	5.01µM*	25.1µM*
CC(C)(Oc1ccc(Cl)cc1)C(=O)Nc1ccncc1	-0.3%	-3.1%	-3.3%	3.4%	1.9%	-1.9%
COc1cc(/C=N/NC(=O)Cn2nnc3ccccc32)ccc1O	.	-12.7%	1.1%	5.8%	-21.3%	7.4%
CCn1c(SCC(=O)N/N=C/C=C/c2ccco2)nc2ccccc21	35.5µM*	?	?	1.8%	-7.6%	?
Cc1ccc(-n2cccc2/C=C2/C(=N)N3C(=NC2=O)SN=C3S(C)(=O)=O)cc1Cl	?	-10.0%	28.2µM*	2.3%	22.4µM*	17.4%
COc1cccc(/C=N/Nc2ncnc3c2[nH]c2ccc(C)cc23)c1OC	.	-7.8%	14.1µM*	.	?	1.5%
CC(=O)N1CCN(c2ccc(Nc3ncnc4c3oc3ccccc34)cc2)CC1	-13.2%	-28.5%	-0.5%	-2.1%	?	-2.0%
Cc1ccc(NC(=O)CSc2nnc(-c3ccccn3)n2N)c(Br)c1	25.1µM*	-0.8%	-1.6%	7.1%	18.1%	-3.6%
COc1ccc(NC(=O)CSc2nnc(-c3ccccn3)n2N)c(OC)c1	?	-1.9%	0.6%	-2.9%	-1.2%	-4.9%
O=S(=O)(Nc1ccc(-c2ccc(N3CCCC3)nn2)cc1)c1ccccc1Cl	.	.	1.7%	4.1%	.	.
Cc1ccc(-n2nc(C)c3c2OC(N)=C(C#N)C3c2ccc(C)o2)cc1 (stereo not given)	?	-13.9%	-8.3%	12.5%	25.1µM*	-2.4%
Cc1c(C(=O)OCC[N+]2(C)CCCCC2)oc2ccccc12	3.6%	i	7.6%	6.1%	25.1µM*	-1.8%
CCN1/C(=C/C=C/c2sc3ccccc3[n+]2CC)Sc2ccccc21	28.2µM*	.	31.6µM*	.	.	23.8µM*
COc1cccc([C@@H]2Oc3ccc(OC)cc3C[C@H]2OC(=O)Nc2ccc(OC(F)F)cc2)c1	.	-7.5%	-2.0%	-3.1%	-0.7%	3.7%
